Assay results from PubChem BioAssay AID431 (Sanford-Burnham Center for Chemical Genomics, 2006).
Hit rate of the full screen: of about 63,000 compounds, about 1,100 (1.7%) were called active. This is one part of a sample in which actives are shown more often than they occur. Results with a measured potency or affinity are listed apart. A number with no mark means an inactive call.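 How the source made its calls: active means compounds whose percent cytotoxicity in the single-dose primary screen, scaled between solvent and toxic-drug controls, exceeds 50; inactive means the rest.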

Test: cytotoxicity in KRAS-transformed pancreatic duct cells, primary screen, cell-based, fluorescence, HTS (AID 431);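 further: 0% = DMSO solvent wells and 100% = doxorubicin-treated wells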
Conditions: HPDE-C7K KRASV12 cells, Alamar Blue viability, 48 h; at 10 µM; stronger effect = higher value

Compound	cytotoxicity
Cc1c(/C(O)=C2/C(=O)C(=O)N(CCN3CCOCC3)C2c2cccnc2)cnn1-c1ccccc1 (stereo unspecified)	-12.5%
COc1cccc(Oc2cn[nH]c2-c2ccc(O)cc2O)c1	43.9%
N[C@@H](Cc1ccc(O)c(I)c1)C(=O)O	-4.9%
CCOC(=O)NC(Nc1ncccn1)(C(F)(F)F)C(F)(F)F	-17.3%
COc1ccc(N2CCN(C(=O)CN=C3NS(=O)(=O)C(c4ccc(C)cc4)=C3C)CC2)cc1	-1.4%
Cc1ccccc1S(=O)(=O)Cc1ccc(C(=O)NCCN2CCN(Cc3ccccc3)CC2)o1	3.7%
COc1cccc(C2=NOC(C(=O)NC(C)(C)C)C2)c1 (stereo unspecified)	0.2%
O=C(N1CCN(c2ccccn2)CC1)N1c2ccccc2Sc2ccccc21	66.6% (active)
Nc1cc(N)nc(SCCOc2ccccc2F)n1	-15.6%
Cc1ccc2c(c1)N(C(C)C(=O)NCCc1ccccc1)C(=O)CO2 (stereo unspecified)	-4.9%
CC(=O)c1c(C)nc(-c2ccc3c(c2)OCO3)n1O	-5.4%
O=C(NCc1ccncc1)c1c(F)c(F)c(F)c(F)c1F	-8.2%
COc1ccc(N2CCN(c3ncnc4c3cnn4-c3ccc(C)cc3C)CC2)cc1	-12.5%
CCOC(=O)c1c(C)[nH]c(C(=O)OCC(=O)N2CCc3ccccc32)c1C	-21.3%
CCn1c(SCC(=O)Nc2cc(C)ccc2C)nc2c(c1=O)SC(C)C2 (stereo unspecified)	8.9%
N#Cc1nc(COc2ccc(F)cc2)oc1NCCN1CCOCC1	-2.9%
COc1ccc(C(N)=O)cc1N	-1%
O=c1[nH]c(NCCO)nc2c1C1(CCCCC1)Cc1ccccc1-2	17.6%
CCC(=O)O[C@@H]1CC(=O)O[C@H](C)CC=CC=C[C@@H](O)[C@H](C)C[C@H](CC=O)[C@H](O[C@H]2O[C@H](C)[C@@H](O[C@H]3C[C@@](C)(O)[C@@H](OC(=O)CC)[C@H](C)O3)[C@H](N(C)C)[C@H]2O)[C@H]1OC	-0.4%
CC1CCCCC1NC(=O)Cn1[nH]c(=O)c2ccccc2c1=O (stereo unspecified)	0.5%
COC(=O)c1c(-c2cccs2)csc1NC(=O)CN1CCOCC1	4.8%
CCOc1cc(N2CCOCC2)c(OCC)cc1NC(=O)Cc1ccc(OC)c(OC)c1	-1.4%

Compound	cytotoxicity
COc1ccc(N2CCN(Cc3cc(=O)oc4ccc(Cl)cc34)CC2)cc1	-1.6%
CCc1ccc(-n2c(O)cnc2Nc2nc(C)cc(C)n2)cc1	-3%
Cc1ccc(-c2noc(CCC(=O)N3CCCC3)n2)cc1	-6.9%
CCOC(=O)C1=C(C)NC2=C(C(=O)CCC2)C1c1cc(OC)ccc1OC (stereo unspecified)	1.4%
Cc1nc2ccc(N)cc2s1	-7.6%
CCOC(=O)c1oc2ccc(Br)cc2c1CSc1nnc(C)s1	-7.5%
COc1ccc2nc(SCC(N)=O)[nH]c2c1	-17.7%
Cc1ccc(CNC(=O)C2C3C=CC(C3)C2C(=O)O)cc1 (stereo unspecified)	1.9%
Cc1ccc(Nc2nc(CSc3nnnn3-c3ccccc3)cc(=O)[nH]2)cc1	23.4%
O=C(CN1C(=O)c2ccccc2S1(=O)=O)NC1CCCCCC1	1.2%
c1ccc(CN2CCN(c3ncnc4c3[nH]c3ccccc34)CC2)cc1	119% (active)
CCOC(=O)c1c(C)oc2c1cc(O)c1ccccc12	14%
Cc1ccc(-c2nc(-c3ccccc3)no2)c(Cl)c1	-2.7%
Cc1onc(-c2ccccc2)c1C(=O)OCC(=O)Nc1ccc2c(c1)OCO2	1.3%
COc1ccc(-c2nnc(-c3cccs3)o2)cc1OC	7.2%
N#Cc1c(/N=C/c2ccco2)sc2c1CCC2	0.3%
O=C(Nc1ccc(N2CCOCC2)c(Cl)c1)c1c(F)c(F)c(F)c(F)c1F	64.4% (active)
O=C(Cc1cc(=O)[nH]c(=O)[nH]1)N1CCN(C(=O)c2ccco2)CC1	7.1%
COc1ccc(-n2c3c(cc(C(=O)Nc4ccc5c(c4)C(=O)NC5=O)c2=O)C(=O)CCC3)cc1	61.2% (active)
CCOC(=O)c1c(C)oc2ccc(NS(=O)(=O)c3ccc4c5c(cccc35)C(=O)N4)cc12	69.9% (active)
COC(=O)C1=C(C)NC2=C(C(=O)c3ccccc32)C1c1ccc(-c2ccc(C(=O)O)cc2)o1 (stereo unspecified)	62.8% (active)
COc1cc(C2C(C#N)=C(C)NC3=C2C(=O)CC(C)(C)C3)ccc1O (stereo unspecified)	-10.6%

Compound	cytotoxicity
O=C(NCC1CCCO1)C1CCN(C(=O)c2ccc(Cl)cc2)CC1 (stereo unspecified)	-4.1%
CCSc1ccccc1C(=O)Nc1cc(C)on1	-0.6%
COc1ccc(N2CCN(C(c3ccccc3)c3nnnn3Cc3ccc(F)cc3)CC2)cc1 (stereo unspecified)	-7.5%
CCOc1ccccc1NC(=O)N1C2CCCC1CC(NC(=O)C1CC1)C2 (stereo unspecified)	-3.2%
COC(=O)c1ccc(Oc2cc(C)nc(SC)n2)cc1	53.4% (active)
Cc1ccc2cc(CN(C(=O)c3ccco3)c3ccccc3)c(=O)[nH]c2c1	-0.6%
CCc1nc(NC2CCCCC2)c(C#N)c2c1COC(C)(C)C2	62% (active)
CC(NC(=O)Nc1nccs1)(C(F)(F)F)C(F)(F)F	-3.9%
C=CCN(CC=C)S(=O)(=O)c1ccc2nsnc2c1	-22.3%
CCOC(=O)Cc1csc(NC(=O)c2c(-c3c(F)cccc3Cl)noc2C)n1	-8.5%
COc1ccc(CCNC(=O)CSc2nc(-c3ccco3)cc(C(F)(F)F)n2)cc1OC	-11.5%
COc1cccc(N2CCN(c3ncnc4c3[nH]c3ccc(F)cc34)CC2C)c1 (stereo unspecified)	121% (active)
Cc1[nH]c2ccccc2c1NC(=O)CN1CCN(c2cccc(C(F)(F)F)c2)CC1	70% (active)
CCCCc1ccc(NC(=O)COCC)cc1	-2.8%
O=C(Nc1ccc2c(c1)oc1ccccc12)c1cccnc1	53.2% (active)
CC(C)Sc1nc(NCc2ccco2)c2c3c(sc2n1)COC(C)(C)C3	68.5% (active)
O=C(CSc1nc2cc(Cl)ccc2s1)N1CCN(C(=O)c2ccco2)CC1	5.8%
Cc1nn(C)cc1/C=N/O	-2%
COc1ccc(CC(C)N2CCN(c3ccccc3OC)CC2)cc1OC (stereo unspecified)	8.7%
Cc1ccc(-n2c(N)c(-c3nc4ccccc4n3C)sc2=S)cc1	9.5%
CC(=O)Nc1ccc(NC(=O)c2ccccc2F)cc1	8.8%
N#Cc1cccc(C(c2nnnn2CCc2ccccc2)N2CCN(C3CCCCC3)CC2)c1 (stereo unspecified)	7.9%
